KDM5B inh: blocks human KDM5B histone demethylase activity. Q9UGL1. KDM5B demethylase, FDH-coupled NADH fluorescence (FDH is formaldehyde dehydrogenase). Potency, µM (doses to about 57.7 µM), actives largely listed as inhibitors. actives 2.6% (n = 220,000). AID 1347165; active = well fitted inhibition curve with a large enough effect; note: nearly all actives have a fitted effect of over 70% in size
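Compound dilutions met 200 nM (final) KDM5BΔAP for 10 min at room temperature before substrate addition. The substrate mix held 12.5 µM H3K4me3 with cofactors 25 µM α-ketoglutarate and 50 µM Fe²⁺. NADH signal gain over 30 min defined activity.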
Hits are given with their value; n = inactive. The full list was thinned out, with hits kept by preference.

SMILES	KDM5B inh
O=C1N(Cc2ccccn2)C[C@H]2CN(Cc3cccnc3)CCN12	n
COc1ccccc1N1CCN(C[C@H]2CN3CC[C@H]2C[C@@H]3CNC(=O)Nc2cccc(C#N)c2)CC1	n
C#C[C@H]1CN2CC[C@H]1C[C@@H]2COC(=O)Nc1ccc(OC(F)(F)F)cc1	n
CCc1cnc(N2CCC3(CC2)C(=O)Nc2cc(Oc4ccccc4)c(OC)cc23)nc1	31.6µM
COc1cc(CNC2CN3CCC2CC3)ccc1OCc1c(F)cccc1Cl (stereo not drawn)	n
O=C(O)CCC(=O)N1C[C@@H]2C[C@H](C1)c1ccc(-c3ccc(Cl)cc3)c(=O)n1C2	35.5µM
CCCNC(=O)OC[C@H]1C[C@@H]2CCN1C[C@@H]2c1cc(-c2ccc(OC)cc2)nn1C	n
Cn1cc(CN2CCN3C(=O)N(Cc4ccccn4)C[C@H]3C2)cn1	n
O=S(=O)(NC[C@H]1C[C@@H]2CCN1C[C@@H]2CN1CCCC1)c1ccc(Cl)cc1	n
O=C(O)C1=NOC2CN(Cc3cccnc3)CC12 (stereo not drawn)	39.8µM
N#Cc1cccc(-c2ccc3n(c2=O)C[C@H]2C[C@@H]3CN(C(=O)Nc3ccccc3)C2)c1	35.5µM
C=C[C@H]1CN2CC[C@H]1C[C@@H]2CNCc1ccc(SC)cc1	n
CCC(CC)c1cc([C@H]2CN3CC[C@H]2C[C@@H]3CNC(=O)COc2ccccc2)nc(-c2ccncc2)n1	25.1µM
COc1ccc(-c2cc([C@H]3CN4CC[C@H]3C[C@@H]4COC(=O)NC(C)C)n(C)n2)cc1OC	n
Cc1nc(-c2ccccc2Br)cc([C@H]2CN3CC[C@H]2C[C@@H]3CNC(=O)C2CC2)n1	n
COc1ccccc1CNC(=O)[C@H]1CN2CCC1C[C@@H]2Cn1cc(C(C)(C)O)nn1 (stereo partly drawn)	n
COc1ccc2c(C)c(C(=O)N3CCC(C#N)(c4ccccc4)CC3)oc2c1	20µM
CC(=O)Nc1ccc(S(=O)(=O)NC[C@H]2C[C@@H]3CCN2C[C@@H]3c2cc(-c3ccc(F)cc3)nn2C)cc1	n
Cc1ccccc1-c1ccc2n(c1=O)C[C@H]1C[C@@H]2CN(C(=O)c2cncnc2)C1	n
CC1CCN(CC(=O)Nc2ccc(C#N)c(Cl)c2)CC1	n
N#Cc1cc2c(cc1C(=O)c1cccs1)OCCO2	n
COc1cc2c(cc1-c1cccnc1OC)NC(=O)C21CCN(C(C)=O)CC1	n
O=C1NCCOCCN[C@@H]2CCCC[C@H]12	n
Cn1nc(-c2ccc(F)cc2)cc1[C@H]1CN2CC[C@H]1C[C@@H]2CNC(=O)c1ccc2c(c1)OCO2	n
O=C(c1ccccc1)N1C[C@@H]2C[C@H](C1)c1c(/C=C/c3ccc(Cl)cc3)ccc(=O)n1C2	35.5µM
SMILES	KDM5B inh
CN1CCN(C(=O)Cc2c[nH]c3ncc(-c4ccccc4F)cc23)CC1	35.5µM
CCOc1ccc(CNCCc2c[nH]c3ccccc23)cc1OC	n
O=C(c1ccc(F)cc1)N1C[C@@H]2C[C@H](C1)c1c(/C=C/c3ccc(Cl)cc3)ccc(=O)n1C2	31.6µM
CN1CCN(C(=O)Cc2c[nH]c3ncc(-c4ccsc4)cc23)CC1	39.8µM
O=C(NCc1ccncc1)C1CNCC12CCOCC2 (stereo not drawn)	n
O=C1Nc2ccccc2C12CCN(Cc1ccc(C(F)(F)F)cc1)CC2	n
N#CC1(c2ccccc2)CCN(C(=O)c2cccc(-n3cnnc3)c2)CC1	n
COc1ccc(C2SCC(=O)Nc3[nH]ncc32)cc1OC1CCCC1 (stereo not drawn)	n
O=C(c1cccs1)N1C[C@@H]2C[C@H](C1)c1ccc(C3CCCCC3)c(=O)n1C2	n
CC[C@H]1CN2CC[C@H]1C[C@@H]2CNS(=O)(=O)c1ccc(C)cc1	n
COC(=O)C12CCC(CC1c1ccccc1)OC2=O (stereo not drawn)	n
CC(=O)N1C[C@@H]2C[C@H](C1)c1ccc(NC(=O)Nc3ccccc3)c(=O)n1C2	28.2µM
O=[S+]1([O-])NC2(CCN(Cc3cccnc3)C2)COc2ccncc21 (stereo not drawn)	n
COc1ccc(OC)c(S(=O)(=O)NC[C@H]2C[C@@H]3CCN2C[C@@H]3c2cc(-c3ccco3)nc(C)n2)c1	n
CC(=O)N1CCC2(CC1)C(=O)NN=C2c1cccnc1	n
CCCCNC(=O)NC(=O)CCl	n
O=[S+]1([O-])NC2(CCN(Cc3ccccn3)C2)COc2ccncc21 (stereo not drawn)	n
Cc1ccccc1-c1ccc2n(c1=O)C[C@H]1C[C@@H]2CN(C(=O)c2ccc(F)cc2)C1	35.5µM
N#CC1(c2ccccc2)CCN(C(=O)C2CCN(C(=O)C3CC3)CC2)CC1	n
CC(=O)Nc1ccc(S(=O)(=O)NC[C@H]2C[C@@H]3CCN2C[C@@H]3c2cc(-c3ccc(N(C)C)cc3)nc(C)n2)cc1	20µM
COc1ccc(-c2cc([C@H]3CN4CC[C@H]3C[C@@H]4CN)n(C)n2)cc1OC	n
Cc1[nH]nc2c1C(c1ccc3c(c1)OCCO3)SCC(=O)N2 (stereo not drawn)	n
O=C1Nc2ccccc2CNC12CCN(Cc1ccncc1)CC2	n
CC(C)NC(=O)N1CC[C@@H](CC(=O)O)[C@@H](CCN2C[C@@H]3C[C@H](C2)c2cccc(=O)n2C3)C1	n
CC(Cl)C(=O)NC(C)(C)C (stereo not drawn)	n
SMILES	KDM5B inh
CCc1ccc(NC(=O)CN2C(=O)CN=C(c3ccc(OC)cc3)c3c2sc2c3CCC2)cc1	n
O=C(C1CCCCC1)N1C[C@@H]2C[C@H](C1)c1c(-c3cncnc3)ccc(=O)n1C2	n
COc1cc2c(cc1OCc1ccccc1)NC(=O)C21CCN(c2ncc(F)cn2)CC1	31.6µM
COc1cc2c(cc1CCc1ccccc1)N(C(=O)COc1ccccc1)CC21CCN(C(C)=O)CC1	n
COc1cc2c(cc1OCc1ccccc1)N([S+](=O)([O-])c1cccc3cccnc13)CC21CCN(C)CC1	n
Cc1cc(C[N+](C)(C)C)oc1C	n
COc1cc2c(cc1Oc1cccc(N(C)C)c1)NC(=O)C21CCN(CC2CC2)CC1	n
O=C(COc1ccc(F)cc1)N1CCN(CCc2ccncc2)CC1	n
CCN1CCCC12Cc1ccccc1CN(C(=O)Cc1ccccc1)C2 (stereo not drawn)	n
Cc1ncsc1CN1CC(CO)C2(CCNCC2)C1 (stereo not drawn)	n
C[N+](C)(C)Cc1cccs1	n
COc1ccc(C2=NOC3(CCN(Cc4cccnc4)C3)C2)cc1 (stereo not drawn)	n
COc1cc2c(cc1CCc1ccccc1)N(C(=O)Cc1ccc3c(c1)OCO3)CC21CCN(C(C)=O)CC1	n
C[N+](C)(C)CC1CC1	n
CN(C)C(=O)Oc1ccc2c(=O)c(-c3ccc(Br)cc3)coc2c1	n
O=C(c1ccccc1)N1C[C@@H]2C[C@H](C1)c1ccc(-c3ccc(Cl)cc3)c(=O)n1C2	n
CC(=O)N1CCC2(C1)N=C(c1cccnc1)C(=O)N2 (stereo not drawn)	35.5µM
COc1cc2c(cc1OCc1ccncc1)NC(=O)C21CCN(Cc2ccccc2)CC1	n
CCn1c(CO)nnc1C1CC(NC(=O)c2cnn(Cc3ccccc3)c2)C1 (stereo not drawn)	n
N#Cc1ccc(C(=O)N2C[C@@H]3C[C@H](C2)c2c(-c4ccc(Cl)cc4)ccc(=O)n2C3)cc1	n
CC(C)(C)c1cn(C[C@H]2CC3CCN2C[C@@H]3C(=O)Nc2nccs2)nn1 (stereo partly drawn)	n
O=C1NC2(CN(Cc3ccccn3)C2)Oc2ccccc21	n

Assay outcomes from PubChem BioAssay.
